Measured values from PubChem BioAssay AID435019 (Southern Research Specialized Biocontainment Screening …, 2010).
Among all 2,300 compounds or so, about 1,200 (52%) were called active. How the calls were made is not given here. The set was probably picked from earlier hits. Some of the results follow. Results with a measured potency or affinity are listed apart.

Experiment: mammalian cell cytotoxicity, dose response, cytotoxicity control for M. tuberculosis inhibitor project (AID 435019);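 further: lower values mean fewer viable cells so more cytotoxicity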
Conditions: cytotoxicity counter-screen; series mostly up to 40 µM

Row | Structure (SMILES) | outcome
1 | O=S(=O)(Nc1ccc2[nH]ncc2c1)c1ccccc1Cl | inactive
2 | CC(C)(C)C1CCc2nc(NC(=O)Cc3cn4ccsc4n3)sc2C1 (centres undefined) | inactive
3 | COC(=O)[C@H](CCSC)NC(=O)N1CCN(c2cccc(C(F)(F)F)c2)CC1 | inactive
4 | Cc1cc2c(cc1C)/C(=N/NC(=O)c1ccccn1)CCC2 | inactive
5 | O=C(NNC1CC(=O)N(c2ccc(Br)cc2)C1=O)c1ccccn1 (centres undefined) | inactive
6 | Cc1nn(-c2ccccc2)c(Cl)c1C(=O)Nc1nnc(C2CCCCC2)s1 | inactive
7 | Cc1nn(-c2ccccc2)c(Cl)c1/C=C/C(=O)c1ccccc1 | inactive
8 | Cc1cccc(C)c1OCCCCc1c(C)n[nH]c1C | inactive
9 | COC(=O)CCc1sc(Nc2ccc(Br)cc2)nc1-c1ccc(OC)cc1 | inactive
10 | COc1cccc(NC(=O)CNC(=O)Cn2cnc3sc4c(c3c2=O)CCCC4)c1 | inactive
11 | COC(=O)c1cc(-c2cccc(OC)c2)on1 | inactive
12 | CCNC(=S)NN=C1c2ccccc2-c2ccccc21 | inactive
13 | Cn1/c(=N/NC(=O)c2cccc(OC(F)F)c2)sc2ccccc21 | inactive
14 | CC(OC(=O)COc1ccc(Nc2ccccc2)cc1)C(=O)N(C)c1ccccc1 (centres undefined) | inactive
15 | C[n+]1c(-c2ccccc2)cc(CCCCc2cc(-c3ccccc3)[n+](C)c(-c3ccccc3)c2)cc1-c1ccccc1 | inactive
16 | CC1CC(C)CN(C(=O)C2CCC(CNc3c(N4CCCCC4)c(=O)c3=O)CC2)C1 (centres undefined) | inactive
17 | CCC(C)c1ccc2oc(-c3ccc(NC(=O)c4ncn[nH]4)cc3)nc2c1 (centres undefined) | inactive
18 | CC(/C=C/C=C/c1ccccc1)=N\NC(=O)c1cccnc1 | inactive
19 | CCOC(=O)COc1cc([N+](=O)[O-])cc2cccnc12 | inactive
20 | CCC1CSC(Nc2ccc(C(=O)/C=C/c3cccc(C)c3)cc2)=N1 (centres undefined) | inactive
21 | O=C(c1ccccc1)c1c[nH]c(C(=O)NNc2ccccc2)c1 | inactive
22 | COc1ccc(Cc2nc3ccc(C(=O)NCCCSC)cc3o2)cc1OC | inactive

Row | Structure (SMILES) | outcome
23 | Cc1ncc(C23CC4CC(CC(C4)C2)C3)[nH]1 | inactive
24 | COc1cc(/C=C2\C(=O)NN(c3ccc(C)cc3)C2=O)cc([N+](=O)[O-])c1O | inactive
25 | CC(C)(C)NC(=O)COC(=O)c1cc(Br)ccc1Cl | inactive
26 | Cc1nonc1OCCNCCNc1ccc([N+](=O)[O-])c2cccnc12 | inactive
27 | O=C1C(Br)=Cc2cccc3cccc1c23 | inactive
28 | C=C[C@]1(C)C[C@@H](OC(=O)CSCCN(CC)CC)[C@]2(C)C(C)CC[C@]3(CCC(=O)[C@H]32)[C@@H](C)[C@@H]1O (some centres undefined) | inactive
29 | Cc1noc(C)c1COc1ccc(C(=O)OCC(=O)NC23CC4CC(CC(C4)C2)C3)cc1 | inactive
30 | O=Cc1ccc(-c2ccc(Cl)cc2Cl)[nH]1 | inactive
31 | O=C(N[C@H]1CCC(=O)N(CCSc2ccc(Br)cc2)CC1)OCc1ccccc1 | inactive
32 | CN(C(=O)COC(=O)c1sc2ccccc2c1Cl)C1CCCCC1 | inactive
33 | N#CCCN(C(=O)COC(=O)CCc1c[nH]c2ccccc12)c1ccc(F)cc1 | inactive
34 | COc1ccc(OC)c(C(=O)NC(CC(N)=O)c2ccc(NCc3ccc(F)c(F)c3)c([N+](=O)[O-])c2)c1 (centres undefined) | inactive
35 | O=[N+]([O-])c1cn(-c2nc(-c3ccco3)cc(C(F)(F)F)n2)cn1 | inactive
36 | CC(C)(O)C#Cc1ccc(C(=O)Nc2ccc3c(c2)OCO3)s1 | inactive
37 | CC1(C)OC(=O)C(=Cc2ccc[nH]2)C(=O)O1 | inactive
38 | Cc1ccccc1Cn1cc(NC(=O)c2noc(C(C)C)c2[N+](=O)[O-])cn1 | inactive
39 | Cc1ccc(C2=NCCn3c2c2ccccc2[n+]3[O-])cc1 | inactive
40 | O=S(=O)(c1ccc(Oc2ccc3oc4ccccc4c3c2)nc1)N1CCCC1 | inactive
41 | O=c1[nH][nH]c(-c2ccccc2O)c1C(C[N+](=O)[O-])c1cccc(Cl)c1 (centres undefined) | inactive
42 | Cc1ccc(C(=O)n2c(N)nc3ccccc32)cc1 | inactive
43 | Cc1ccc(NCCC(=O)c2ccc(Br)cc2)cc1 | inactive
44 | COc1ccc(N/C=C/c2nc(SC)nnc2C)cc1 | inactive

Row | Structure (SMILES) | outcome
45 | O=C(c1cc([N+](=O)[O-])ccc1N1CCOCC1)N1CCN(S(=O)(=O)c2cc(Cl)ccc2Cl)CC1 | inactive
46 | COc1ccc(N2CCN(C(=O)c3cc4c(C)nc5ccccc5c4o3)CC2)cc1 | inactive
47 | CN(CC(=O)Nc1ccc(OC(F)(F)F)cc1)C(=O)/C=C/c1cc2c(cc1[N+](=O)[O-])OCO2 | inactive
48 | CC(=O)c1ccc(NC(=O)c2cc(CC(C)C)on2)cc1 | inactive
49 | CCOC(=O)CSc1nc(N)c(C(=O)Nc2ccc(N(C)C)cc2)s1 | inactive
50 | CCOc1ccc(NC(=O)N(C2CCCCC2)C(C)c2ccncc2)cc1 (centres undefined) | inactive
51 | CCCc1ccc(OCc2ccccc2)c2c(=O)cc(C(=O)OCC)oc12 | inactive
52 | O=C(Nc1cccnc1Cl)c1cc(-c2ccco2)on1 | inactive
53 | Cc1cc(C)n(-c2ccc(C(=O)Oc3ccc4c(c3)OCO4)cc2)n1 | inactive
54 | COc1ccc(-c2nsc3c(N4CCCCC4C)ncnc23)cc1 (centres undefined) | inactive
55 | Cc1ccc(N/C=C2\C(=O)C3(C)CCC2C3(C)C)cc1C (centres undefined) | inactive
56 | O=C(CCC(=O)OCc1ccc(C(=O)Oc2ccc(Cl)cc2)cc1)Nc1ccccc1 | inactive
57 | COc1ccccc1OC(=O)c1ccc(S(=O)(=O)N(C)C)cc1 | inactive
58 | CSc1ccc(CNC(=O)c2ccc(NC(=O)C3=CSCCO3)cc2)cc1 | inactive
59 | CCC1(c2ccccc2)NC(=O)N(CC(=O)Nc2ccc(S(=O)(=O)NC3=NCCCCC3)cc2)C1=O (centres undefined) | inactive
60 | CC(=O)/C(=N\Nc1ccc(C)cc1)N1CCOCC1 | inactive
61 | O=[N+]([O-])c1ccc(CN2CCN(c3ccc(Cl)cc3)CC2)o1 | inactive
62 | CCOC(=O)C1CCN(CC(O)COc2ccc(C(C)(C)CC)cc2)CC1 (centres undefined) | inactive
63 | C[N+](C)(CCCCCC[N+](C)(C)CCCN1C(=O)c2cccc3cccc(c23)C1=O)CCCN1C(=O)c2cccc3cccc(c23)C1=O | inactive
64 | O=C(c1ccccc1)c1nn(-c2ccc(Cl)cc2)cc1C(=O)c1cc2ccccc2oc1=O | inactive
65 | COc1c[nH]n(C2CCCCC2)c(=O)c1=O | inactive
66 | CCOc1ncccc1C(=O)OCC(=O)N1CCc2ccccc21 | inactive

Row | Structure (SMILES) | outcome
67 | CS(=O)(=O)c1ccc([C@@H](O)[C@@H](CF)NC(=O)C(Cl)Cl)cc1 | inactive
68 | O=C(O)Cc1c[nH]c2ccc(O)cc12 | inactive
69 | Cc1ccc(-c2cn3cccnc3n2)cc1NC(=O)c1ccc(Br)o1 | inactive
70 | O=C(CSC1=NC(=O)C(c2ccccc2)C(=O)N1)Nc1ccccc1Cl (centres undefined) | inactive
71 | O=C(Nc1nc2nc(-c3ccccc3)cc(=O)n2[nH]1)c1ccccc1 | inactive
72 | CCOC(=O)CSc1ccc(C(=O)Nc2ccc(OC)cc2)cn1 | inactive
73 | O=C1N=C(N2CCC(Cc3ccccc3)CC2)S/C1=C/c1cn[nH]c1-c1ccccc1 | inactive
74 | C=CCSc1n[nH]c(-c2ccc(OCCCC)cc2)n1 | inactive
75 | CCOC(=O)c1c(C)[nH]c(N=Nc2ccc(OC)cc2)c1C | inactive
76 | Cc1ccc2nc(SCC(=O)Nc3ccc4c(c3)CCC4)[nH]c2c1 | inactive
77 | O=C(CSCc1ccc([N+](=O)[O-])cc1)N/N=C/c1ccncc1 | inactive
78 | CCOC(=O)COc1ccc(S(=O)(=O)NCCC2=CCCCC2)cc1 | inactive
79 | O=c1oc2ccccc2c2c1nc(C(F)(F)F)n2-c1ccccc1 | inactive
80 | CCOC(=O)c1cn[nH]c1N | inactive
81 | CCCCc1ccc(NC(=S)N2CCN(c3ncccn3)CC2)cc1 | inactive
82 | CC(C)OC(=O)c1ccc(COC(=O)c2cnccn2)cc1 | inactive
83 | CCCCCCC(=O)N/N=C/c1ccc(Br)cc1 | inactive
84 | CC(=O)/C(=C\Nc1ccc(OCc2ccccc2)cc1)c1ccccc1 | inactive
85 | C/C(=N/NC(=O)c1ccccn1)c1c[nH]c2ccccc12 | inactive
86 | CC/C(C)=N/NC(=S)NCc1ccco1 | inactive
87 | O=C(OCC(=O)N1CCC(c2ccccc2)=N1)c1ccc(Cl)s1 | inactive
88 | Cc1ccc(C(=O)O/N=C(\N)c2ccc(Br)cc2)cc1C | inactive

Row | Structure (SMILES) | outcome
89 | COC(=O)c1ccc(COC(=O)CCc2nc(-c3ccccc3)c(-c3ccccc3)o2)cc1 | inactive
90 | Cc1cc(=O)oc2cc(OC(=O)C3CCN(C(=O)c4ccc(F)cc4)CC3)ccc12 | inactive
91 | Cc1ccc(C(=O)N2N=C(CC(C)C)CC2(O)C(F)(F)F)o1 (centres undefined) | inactive
92 | Nc1ccc2c(c1)Cc1ccccc1-2 | inactive
93 | CCCC(=O)Nc1sc2c(c1C#N)CCCCC2 | inactive
94 | CCOC(=O)CSc1nnc(-c2c[nH]c3ccccc23)o1 | inactive
95 | CCOC(=O)Cn1c(C)c(Br)c(=O)c2cccc(C)c21 | inactive
96 | Cc1ccc(/C=C2\SC(N3CCCC3)=NC2=O)cc1 | inactive
97 | CN(C)C/C=C/C(=O)Nc1cccc(-c2c[nH]c3ncnc(Oc4ccc(NC(=O)CC(=O)Nc5ccc(F)cc5)cc4F)c23)c1 | inactive
98 | CSc1nsc(SCC(=O)N2CCCCC2)n1 | inactive
99 | NNC(=S)NCc1ccc2c(c1)OCO2 | inactive
100 | Cc1cc(NC(=O)c2noc3c2CCCC3)nn1Cc1ccc(Cl)cc1 | inactive
101 | CCOc1ccc(/C=N/OCC(=O)Nc2cc(C)on2)cc1 | inactive
102 | COCCCN=C1NN=C(c2cc(C)n(Cc3ccco3)c2C)CS1 | inactive
103 | Cc1ccc(C2=NN(C)c3nc4ccccc4n3C2)cc1 | inactive
104 | COc1ccc(OC)c(CN2CCN(C(=O)CNC(=O)c3ccc(C(C)(C)C)cc3)CC2)c1 | inactive
105 | Cc1cc(NC(=O)CCN2C(=O)C3C4C=CC(C4)C3C2=O)ccc1Br (centres undefined) | inactive
106 | COc1ccc(-c2c(C#Cc3ccsc3)c3ccccc3n2C)cc1 | inactive
107 | CCOC(=O)c1ccc(NC(=O)C(C)Sc2nc(O)c(-c3ccccc3)c(=O)[nH]2)cc1 (centres undefined) | inactive
108 | O=C(Nc1ccc(C2=NCCN2)cc1)c1ccc(Cl)c(C(=O)Nc2ccc(C3=NCCN3)cc2)c1 | inactive
109 | CC(=O)c1sc(NC(=O)c2cc(=O)c3ccccc3o2)nc1C | inactive
